Shown are actives, neighbours in structure and some others; about 2.1% of the full set was active somewhere.
ROS inducer = cancer cell ROS induction; actives 2% (n = 46,000); U2OS ROS induction, H2DCF-DA fluorescence; ROS induction (% of piperlongumine), % at 10 µM; in the data active means ROS induction above about 79%, passing the limit was not always enough;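 further: 0% = DMSO vehicle median and 100% = reference compound median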
YB-1 expr inh = YB-1 expression inhibition | delta delta Cp (YB-1 minus CDIP) (no concentration beside the values) | actives 0.37% (n = 30,000) | U2OS, qRT-PCR YB-1 vs CDIP delta delta Cp, 16 h; hits give high values; zero = DMSO, each unit about twofold;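 active means delta delta Cp rounded down to an integer at or above 3, about 3 SD of DMSO wells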;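 further: higher means less YB-1 transcript or more CDIP transcript relative to DMSO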
* = called active by the depositor; x = not tested or not shown.

SMILES	ROS inducer	YB-1 expr inh
O=C(NC1CCN(Cc2cccc3ccccc23)CC1)c1ccccc1	25	0.024
C[C@H]1CN([C@@H](C)CO)C(=O)c2cccc(NC(=O)c3nc4ccccc4s3)c2O[C@H]1CN(C)Cc1ccccc1	11	0.21
Cc1ccc(S(=O)(=O)Nc2ccc3c(c2)CC(=O)N([C@H](C)CO)C[C@@H](C)[C@@H](CN(C)S(=O)(=O)c2c(C)noc2C)O3)cc1	1	0.42
C[C@@H]1CN([C@@H](C)CO)C(=O)Cc2cc(NC(=O)Nc3cccc4ccccc34)ccc2O[C@@H]1CN(C)C(=O)Nc1ccc(C(F)(F)F)cc1	162*	0.26
C[C@@H]1CN([C@@H](C)CO)C(=O)c2cccc(NC(=O)c3cnccn3)c2O[C@@H]1CN(C)Cc1ccc(Cl)c(Cl)c1	4	-0.18
C[C@@H]1CCCCO[C@H](CN(C)Cc2ccccc2)[C@@H](C)CN([C@H](C)CO)C(=O)c2cc(NC(=O)Nc3ccc(C(F)(F)F)cc3)ccc2O1	10	-0.52
Cc1c(Cc2ccccc2)c(=O)oc2cc3oc4c(c3cc12)CCCC4	9	x
C[C@H](CO)N1C[C@H](C)[C@H](CN(C)C(=O)Nc2ccc3c(c2)OCO3)Oc2ncc(C#CC(C)(C)O)cc2C1=O	6	-0.26
CCOC(=O)c1sc(SCCS(=O)(=O)c2ccc(Cl)cc2)c2c1CCCC2=O	22	-0.22
COc1ccccc1-c1cc(C(F)F)n2ncc(C(=O)NCc3cccnc3)c2n1	116*	x
CC1OC(=O)CC2C(C(=O)O)=CC3(O)CC(C)(C)CC123 (centres undefined)	11	0.085
C[C@@H]1CN([C@@H](C)CO)C(=O)c2cc(NS(=O)(=O)c3ccccc3)ccc2O[C@@H]1CN(C)Cc1ccccc1	-5	-0.13
Cc1cc(C(=O)Nc2cccc3c2O[C@@H](CN(C)S(=O)(=O)c2c(C)noc2C)[C@@H](C)CN([C@@H](C)CO)C3=O)n(C)n1	-5	-0.37
C[C@H]1CN([C@@H](C)CO)C(=O)c2cc(NC(=O)Cc3ccccc3)ccc2O[C@@H]1CN(C)Cc1ccc(-c2ccccc2)cc1	177*	0.73
COc1ccc(C#Cc2ccc3c(c2)[C@]2(C(=O)N3)[C@H](c3ccc(OCCO)cc3)N3[C@H](c4ccccc4)[C@H](c4ccccc4)OC(=O)[C@H]3[C@@H]2C(=O)N2CCN(c3ncccn3)CC2)cc1	19	0.12
C[C@@H]1CN([C@@H](C)CO)C(=O)c2cc(NS(=O)(=O)c3ccc(Cl)cc3)ccc2O[C@H]1CN(C)C(=O)Nc1cccc2ccccc12	-6	0.23
C[C@@H]1CCCCO[C@H](CN(C)C(=O)Nc2ccccc2)[C@@H](C)CN([C@H](C)CO)C(=O)c2cc(NC(=O)c3ccccc3)ccc2O1	14	4.4*
C=C1C(=O)O[C@@H]2C=C(C)[C@@H]3CC[C@@](C)(O)[C@@H]3C[C@H]12	-3	0.073
Cc1ccc(N(Cc2ccco2)C(=O)c2cccc(S(=O)(=O)N(C)C)c2)cc1	138*	x
CC(C)(C)c1ccc(-c2nnc(SCC(=O)Nc3ccccc3[N+](=O)[O-])o2)cc1	1	x
FC(F)(F)c1nnc2n1Nc1nc3ccccc3nc1S2	704*	x
CC(=O)OC1/C=C(/C(=O)O)CC/C=C(/C)C(=O)/C=C\C1(C)C (centres undefined)	90*	0.044
CC1Oc2c3c(c4c(-c5ccccc5)cc(=O)oc4c2C(=O)C1C)OC(C)(C)C=C3 (centres undefined)	114*	-0.68
COC(=O)C(CC#Cc1ccc2c(c1)[C@]1(C(=O)N2)[C@H](c2ccc(OCCO)cc2)N2[C@H](c3ccccc3)[C@H](c3ccccc3)OC(=O)[C@H]2[C@@H]1C(=O)N1CCCCCCC1)C(=O)OC	128*	0.048
COC(=O)C1=C(C)NC2=C(C(=O)CC(c3ccccc3)C2)C1c1ccccc1OC(C)C (centres undefined)	46	-0.15
SMILES	ROS inducer	YB-1 expr inh
C[C@H](CO)N1C[C@H](C)[C@@H](CN(C)Cc2ccc(Oc3ccccc3)cc2)Oc2ccc(NC(=O)NC3CCCCC3)cc2C1=O	87*	-0.0026
C[C@@H]1CN([C@H](C)CO)C(=O)c2cccc(NC(=O)CCCCCC(=O)Nc3ccccc3N)c2O[C@H]1CN(C)Cc1ccc2c(c1)OCO2	106*	-0.23
COc1ccc(NC(=O)Nc2ccc3c(c2)CC(=O)N([C@@H](C)CO)C[C@@H](C)[C@@H](CN(C)C(=O)NC2CCCCC2)O3)cc1	15	0.44
C[C@H]1CN([C@@H](C)CO)C(=O)Cc2cc(NS(=O)(=O)c3cn(C)cn3)ccc2O[C@H]1CN(C)Cc1ccc(Cl)c(Cl)c1	0	0.12
CNC[C@H]1Oc2ccc(NC(=O)CCCN(C)C)cc2C(=O)N([C@H](C)CO)C[C@H]1C	6	-0.26
Cc1ccc(C(=O)CSc2nc(C)nc3sc4c(c23)CCCC4)cc1	5	x
O=C(c1ccccc1)c1ccc(F)cc1	-2	x
CCOC(=O)c1nonc1N	26	-0.019
COc1ccccc1Nc1nc(N)nc(CSc2ncccn2)n1	-5	x
Cc1ccccc1N1C(=O)NC(=O)/C(=C\c2cn(CC(=O)N3CCOCC3)c3ccccc23)C1=O	117*	x
C[C@@H]1CN([C@H](C)CO)C(=O)Cc2cc(NC(=O)Cn3cnnn3)ccc2O[C@@H]1CN(C)S(C)(=O)=O	3	-0.045
COc1ccc(S(=O)(=O)Nc2cccc3c2O[C@H](CN(C)S(=O)(=O)c2c(C)noc2C)[C@@H](C)CN([C@H](C)CO)C3=O)cc1	2	0.16
C[C@H]1CN([C@@H](C)CO)C(=O)Cc2cc(NS(=O)(=O)c3cn(C)cn3)ccc2O[C@@H]1CN(C)C(=O)Nc1cccc2ccccc12	-11	-0.9
